Results: PubChem BioAssay (Tox21)
Records with an inconclusive call do not appear. Active and inactive are the calls of the source. Unless noted, calls follow the shape of the dose curve; as a rule, active = well fitted curve in the direction sought with a large enough effect in the repeat runs; inconclusive = weak or mixed curves; inactive = no such curve, though single readings can be large; an effect the other way counts as inactive or inconclusive.

Experiments:
[1] = qHTS assay to identify aromatase inhibitors - cell viability counter screen (AID 743084); settings: MCF-7 aro ERE viability, CellTiter-Fluor, 24 h; series mostly up to 70.3 µM;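 also: cells stimulated with testosterone during compound exposure; nearly all actives have a fitted effect of over 55% in size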
[2] = molecular target: Aryl hydrocarbon receptor (Homo sapiens) (UniProt P35869); test: qHTS assay to identify small molecule that activate the aryl hydrocarbon receptor (AhR) signaling pathway (AID 743085); settings: HepG2 AhR-luc (HG2L7.5c1), luciferase, 24 h; series mostly up to 70.3 µM;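 also: HG2L7.5c1 human HepG2 liver cells with stably integrated DRE-driven firefly reporter; nearly all actives have a fitted effect of over 15% in size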
Sequence of Aryl hydrocarbon receptor (Homo sapiens) (P35869 whole entry, looked up): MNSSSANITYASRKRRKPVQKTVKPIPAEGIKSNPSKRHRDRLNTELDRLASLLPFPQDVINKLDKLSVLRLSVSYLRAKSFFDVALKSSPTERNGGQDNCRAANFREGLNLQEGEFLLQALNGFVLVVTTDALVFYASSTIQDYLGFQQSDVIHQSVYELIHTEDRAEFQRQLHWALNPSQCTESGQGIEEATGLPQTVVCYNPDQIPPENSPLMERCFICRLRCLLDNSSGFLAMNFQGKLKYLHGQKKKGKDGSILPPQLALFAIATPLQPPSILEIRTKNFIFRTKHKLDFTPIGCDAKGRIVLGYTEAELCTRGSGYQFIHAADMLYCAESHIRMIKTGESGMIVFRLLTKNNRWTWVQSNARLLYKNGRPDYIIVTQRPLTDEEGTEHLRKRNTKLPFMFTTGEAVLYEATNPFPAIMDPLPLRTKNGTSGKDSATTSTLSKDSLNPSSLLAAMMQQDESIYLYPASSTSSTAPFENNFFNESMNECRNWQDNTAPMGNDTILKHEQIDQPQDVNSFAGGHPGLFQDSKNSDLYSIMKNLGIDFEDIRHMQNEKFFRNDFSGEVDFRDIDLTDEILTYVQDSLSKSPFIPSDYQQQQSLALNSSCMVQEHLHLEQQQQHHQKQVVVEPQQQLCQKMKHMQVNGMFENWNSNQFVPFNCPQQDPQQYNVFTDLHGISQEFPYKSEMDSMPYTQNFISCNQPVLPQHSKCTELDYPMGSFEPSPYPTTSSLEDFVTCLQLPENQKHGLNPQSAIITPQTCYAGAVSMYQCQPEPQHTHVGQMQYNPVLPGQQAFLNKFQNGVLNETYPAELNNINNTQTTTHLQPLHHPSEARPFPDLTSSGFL
How it was run: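 HepG2 cells (HG2L7.5c1) stably carrying a firefly luciferase reporter driven by 20 dioxin responsive elements were exposed to compound for 24 h at 37C after a 5 h settling period; luminescence rise (ONE-Glo) indicated activation.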

[3] = qHTS assay to identify small molecule that activate the aryl hydrocarbon receptor (AhR) signaling pathway - cell viability counter screen (AID 743086); settings: HepG2-AhR-luc viability, CellTiter-Fluor, 24 h; series mostly up to 70.3 µM;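 also: HepG2 liver cells carrying the AhR DRE luciferase reporter; nearly all actives have a fitted effect of over 45% in size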
How it was run: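 HepG2-AhR-luc (HG2L7.5c1) cells, 4000/well, treated 24 h at 37 C with compound; viability measured as CellTiter-Fluor fluorescence after 30 min in the same wells as the luciferase read.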

[4] = molecular target: Peroxisome proliferator-activated receptor gamma (Homo sapiens) (UniProt P37231); test: qHTS assay to identify small molecule agonists of the peroxisome proliferator-activated receptor gamma (PPARg) signaling pathway (AID 743094; active = well fitted activation curve with a large enough effect in the signal ratio in the repeat runs, not every such curve was filed as active; the % refers to the signal ratio); settings: HEK293H PPARg-UAS-bla, beta-lactamase FRET ratio, 17 h; series mostly up to 57 µM
Sequence of Peroxisome proliferator-activated receptor gamma (Homo sapiens) (P37231 whole entry, looked up): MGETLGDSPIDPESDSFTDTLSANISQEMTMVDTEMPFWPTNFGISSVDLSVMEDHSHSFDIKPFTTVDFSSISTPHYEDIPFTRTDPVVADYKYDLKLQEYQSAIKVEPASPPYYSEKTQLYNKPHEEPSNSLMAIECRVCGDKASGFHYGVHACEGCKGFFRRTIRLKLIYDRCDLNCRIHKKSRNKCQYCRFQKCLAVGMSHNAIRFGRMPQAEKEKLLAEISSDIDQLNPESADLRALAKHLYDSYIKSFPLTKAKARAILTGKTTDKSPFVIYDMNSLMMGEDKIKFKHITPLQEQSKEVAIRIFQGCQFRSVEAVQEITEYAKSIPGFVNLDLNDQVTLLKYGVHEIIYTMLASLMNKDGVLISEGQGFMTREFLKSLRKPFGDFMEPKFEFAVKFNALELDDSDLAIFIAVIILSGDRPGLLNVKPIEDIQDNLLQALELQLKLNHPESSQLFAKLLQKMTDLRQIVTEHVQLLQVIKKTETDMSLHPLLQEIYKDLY
How it was run: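 GeneBLAzer PPARg UAS-bla HEK293H cells were plated, rested 5 h, then exposed to compounds for 17 h at 37C. Beta-lactamase activity was read by LiveBLAzer B/G FRET substrate fluorescence after 1 h at room temperature.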

[5] = molecular target: Peroxisome proliferator-activated receptor gamma (Homo sapiens) (UniProt P37231); test: qHTS assay to identify small molecule antagonists of the peroxisome proliferator-activated receptor gamma (PPARg) signaling pathway (AID 743191; calls by dose curve; also: nearly all actives have a fitted effect of over 30% in size); settings: HEK293H PPARg-UAS-bla, beta-lactamase ratio, antagonist, 17 h; series mostly up to 62.6 µM
How it was run: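 GeneBLAzer PPARg UAS-bla HEK293H cells, 5 h post-plating, exposed to compounds 17 h at 37C. LiveBLAzer B/G FRET substrate added for 1 h at room temperature; beta-lactamase reporter read by fluorescence intensity.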

[6] = qHTS assay to identify small molecule antagonists of the peroxisome proliferator-activated receptor gamma (PPARg) signaling pathway - cell viability counter screen (AID 743194); settings: PPARg-bla HEK293H viability, CellTiter-Glo luminescence, 17 h, co-treated with 50 nM rosiglitazone; series mostly up to 62.6 µM; also: nearly all actives have a fitted effect of over 55% in size
How it was run: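 Cytotoxicity counter screen in PPARg-bla HEK293H cells, same wells as reporter assay. Compounds plus 50 nM rosiglitazone (final) for 17 h at 37 C, then viability read by CellTiter-Glo luminescence.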

[7] = qHTS assay for small molecule agonists of the antioxidant response element (ARE) signaling pathway (AID 743202; active = well fitted activation curve with a large enough effect in the signal ratio in the repeat runs, not every such curve was filed as active; the % refers to the signal ratio); settings: HepG2 ARE-bla reporter, beta-lactamase FRET, 16 h; series mostly up to 73.3 µM
How it was run: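 ARE-bla HepG2 cells (beta-lactamase reporter under the antioxidant response element), plated 5 hours, then exposed to compounds 16 hours at 37 C. LiveBLAzer B/G FRET substrate added for 2 hours at room temperature; fluorescence intensity read.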

[8] = qHTS assay for small molecule agonists of the antioxidant response element (ARE) signaling pathway - cell viability counter screen (AID 743203; calls by dose curve; also: nearly all actives have a fitted effect of over 55% in size); settings: ARE-bla HepG2 viability, CellTiter-Glo luminescence, 16 h; series mostly up to 73.3 µM
How it was run: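 ARE-bla HepG2 cells were plated, rested 5 h at 37C/5% CO2, then exposed to compounds in DMSO for 16 h. Viability was read as CellTiter-Glo luminescence after 30 min at room temperature, in the same wells as the ARE screen.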

[9] = qHTS assay for small molecule activators of the heat shock response signaling pathway - cell viability counter screen (AID 743209); settings: HSE-bla HeLa viability, CellTiter-Glo luminescence, 5 h; series mostly up to 62.6 µM; also: nearly all actives have a fitted effect of over 50% in size
How it was run: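 HSE-bla HeLa cells plated overnight, then exposed to Tox21 compounds (23 nL in DMSO) for 5 h at 37 C. After the bla reporter read, CellTiter-Glo was added in the same wells and luminescence read after 30 min at room temperature.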

[10] = qHTS assay for small molecule activators of the heat shock response signaling pathway (AID 743210; active = well fitted activation curve with a large enough effect in the signal ratio in the repeat runs, with a control signal flat, not every such curve was filed as active; the % refers to the signal ratio); settings: HeLa HSE-bla reporter, beta-lactamase ratio, 5 h; series mostly up to 62.6 µM
How it was run: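 HSE-bla HeLa cells (beta-lactamase reporter under heat shock response elements), plated overnight, then exposed to compounds 5 h at 37 C; LiveBLAzer B/G FRET substrate added, 2.5 h at room temperature, fluorescence intensity read.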

[11] = qHTS assay to identify small molecule agonists of the peroxisome proliferator-activated receptor delta (PPARd) signaling pathway - cell viability counter screen (AID 743211); settings: PPARd-bla HEK293H viability, CellTiter-Glo luminescence, 17 h; series mostly up to 62.6 µM; also: nearly all actives have a fitted effect of over 55% in size
How it was run: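 PPARd-bla HEK293H cells (UAS-beta-lactamase reporter) were treated with compounds for 17 h at 37 C. Viability was then read in the same wells by CellTiter-Glo luminescence after 30 min at room temperature.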

[12] = molecular target: Peroxisome proliferator-activated receptor delta (Homo sapiens) (UniProt Q03181); test: qHTS assay to identify small molecule agonists of the peroxisome proliferator-activated receptor delta (PPARd) signaling pathway (AID 743212; calls by dose curve); settings: HEK293H PPARd-UAS-bla, beta-lactamase FRET ratio, 17 h; series mostly up to 62.6 µM
Sequence of Peroxisome proliferator-activated receptor delta (Homo sapiens) (Q03181 whole entry, looked up): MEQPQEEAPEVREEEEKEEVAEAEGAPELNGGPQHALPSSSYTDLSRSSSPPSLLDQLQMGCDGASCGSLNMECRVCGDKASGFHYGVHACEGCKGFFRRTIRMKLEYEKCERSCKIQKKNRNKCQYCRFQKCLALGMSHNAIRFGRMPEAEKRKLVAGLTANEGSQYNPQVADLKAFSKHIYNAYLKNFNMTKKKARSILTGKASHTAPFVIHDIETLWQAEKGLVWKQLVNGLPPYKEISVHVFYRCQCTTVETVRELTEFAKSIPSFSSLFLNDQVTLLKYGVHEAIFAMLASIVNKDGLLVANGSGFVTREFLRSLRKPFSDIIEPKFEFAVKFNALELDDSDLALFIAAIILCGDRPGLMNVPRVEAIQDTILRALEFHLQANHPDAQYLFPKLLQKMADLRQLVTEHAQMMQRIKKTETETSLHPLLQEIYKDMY
How it was run: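 GeneBLAzer UAS-bla HEK293H cells carrying a PPARδ construct were exposed to compounds at 37 °C. Beta-lactamase activity was read by FRET fluorescence after 2 h at room temperature with LiveBLAzer B/G substrate.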

[13] = qHTS assay to identify small molecule antagonists of the peroxisome proliferator-activated receptor delta (PPARd) signaling pathway - cell viability counter screen (AID 743213); settings: PPARd-bla HEK293H viability, CellTiter-Glo luminescence, 17 h; series mostly up to 62 µM; also: nearly all actives have a fitted effect of over 50% in size
How it was run: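 HEK293H PPARd UAS-bla cells, 5 h pre-incubation, compound + L165041 300 nM final, 17 h 37 C; B/G FRET substrate 2 h RT; then CellTiter-Glo 30 min RT, luminescence.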

[14] = molecular target: Peroxisome proliferator-activated receptor delta (Homo sapiens) (UniProt Q03181); test: qHTS assay to identify small molecule antagonists of the peroxisome proliferator-activated receptor delta (PPARd) signaling pathway (AID 743215; active = well fitted inhibition curve with a large enough effect in the signal ratio in the repeat runs, not every such curve was filed as active; the % refers to the signal ratio;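 also: cells stimulated with agonist L165041 at 300 nM final during compound exposure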); settings: HEK293H PPARd-UAS-bla, beta-lactamase FRET ratio, antagonist, 17 h; series mostly up to 62 µM
How it was run: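 PPARd-bla HEK293H cells (UAS-bla reporter) preincubated 5 h, then given compound plus 300 nM final L165041 agonist for 17 h at 37 C. Beta-lactamase activity read by LiveBLAzer B/G FRET substrate fluorescence after 2 h at room temperature.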

[15] = qHTS assay to identify small molecule agonists of the farnesoid-X-receptor (FXR) signaling pathway - cell viability counter screen (AID 743218); settings: FXR-bla HEK293T viability, CellTiter-Glo luminescence, 16 h; series mostly up to 62.6 µM; also: nearly all actives have a fitted effect of over 45% in size
How it was run: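 FXR-UAS-bla HEK 293T cells exposed to compounds for 16 h at 37C. Cytotoxicity read in the same wells by CellTiter-Glo luminescence after 30 min at room temperature, following the beta-lactamase FRET read.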

[16] = qHTS assay to identify small molecule antagonists of the farnesoid-X-receptor (FXR) signaling pathway - cell viability counter screen (AID 743221; active = well fitted cell-killing curve with a large enough effect in the repeat runs, not every such curve was filed as active; also: nearly all actives have a fitted effect of over 50% in size); settings: FXR-bla HEK293T viability, CellTiter-Glo luminescence, 16 h; series mostly up to 62.6 µM
How it was run: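 FXR-UAS-bla HEK 293T cells were treated with test compounds plus chenodeoxycholic acid (50 uM final) for 16 h at 37 C. Cell viability in the same wells was then read as CellTiter-Glo luminescence after 30 min at room temperature.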

[17] = molecular target: Vitamin D3 receptor (Homo sapiens) (UniProt P11473); test: qHTS assay to identify small molecule agonists of the vitamin D receptor (VDR) signaling pathway (AID 743222; calls by dose curve); settings: HEK293T VDR-UAS-bla, beta-lactamase FRET ratio, 16 h; series mostly up to 63.5 µM
Sequence of Vitamin D3 receptor (Homo sapiens) (P11473 whole entry, looked up): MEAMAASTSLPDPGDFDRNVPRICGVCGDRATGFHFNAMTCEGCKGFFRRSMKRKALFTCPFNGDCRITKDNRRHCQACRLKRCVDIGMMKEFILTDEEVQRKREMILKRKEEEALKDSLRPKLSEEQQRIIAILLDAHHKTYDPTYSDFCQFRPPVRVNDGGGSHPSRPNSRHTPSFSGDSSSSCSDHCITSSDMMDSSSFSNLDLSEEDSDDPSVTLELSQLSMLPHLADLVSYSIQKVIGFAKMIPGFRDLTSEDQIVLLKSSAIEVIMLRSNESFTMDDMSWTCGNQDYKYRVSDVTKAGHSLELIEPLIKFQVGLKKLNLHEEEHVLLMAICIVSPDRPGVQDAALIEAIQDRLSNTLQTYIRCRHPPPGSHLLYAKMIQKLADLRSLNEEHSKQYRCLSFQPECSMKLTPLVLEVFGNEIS
How it was run: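 VDR-bla cells plated 4 h at 37 C, then exposed to compounds for 16 h at 37 C. Beta-lactamase reporter activity measured by fluorescence after 2 h room-temperature loading with LiveBLAzer B/G FRET substrate.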

[18] = molecular target: Bile acid receptor (Homo sapiens) (UniProt Q96RI1); test: qHTS assay to identify small molecule antagonists of the farnesoid-X-receptor (FXR) signaling pathway (AID 743217; active = well fitted inhibition curve with a large enough effect in the signal ratio in the repeat runs, not every such curve was filed as active; the % refers to the signal ratio); settings: HEK293T FXR-UAS-bla, beta-lactamase ratio, CDCA-stimulated, 16 h; series mostly up to 62.6 µM
Sequence of Bile acid receptor (Homo sapiens) (Q96RI1 whole entry, looked up): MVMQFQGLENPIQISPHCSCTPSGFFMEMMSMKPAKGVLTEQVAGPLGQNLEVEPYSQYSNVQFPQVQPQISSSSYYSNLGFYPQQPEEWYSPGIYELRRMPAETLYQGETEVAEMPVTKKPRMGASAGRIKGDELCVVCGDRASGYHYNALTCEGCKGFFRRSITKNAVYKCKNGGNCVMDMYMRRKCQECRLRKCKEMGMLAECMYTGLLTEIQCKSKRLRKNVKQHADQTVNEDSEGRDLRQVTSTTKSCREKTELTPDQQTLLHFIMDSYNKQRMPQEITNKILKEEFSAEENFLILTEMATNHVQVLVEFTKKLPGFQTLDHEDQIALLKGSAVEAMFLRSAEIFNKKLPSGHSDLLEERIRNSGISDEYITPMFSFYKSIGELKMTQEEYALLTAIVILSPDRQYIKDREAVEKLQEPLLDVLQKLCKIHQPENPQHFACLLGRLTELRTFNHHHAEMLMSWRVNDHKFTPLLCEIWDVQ
How it was run: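 FXR-UAS-bla HEK 293T cells (beta-lactamase reporter) given compound plus chenodeoxycholic acid (50 uM final), 16 h at 37C. LiveBLAzer B/G FRET substrate added for 2 h at room temperature; fluorescence read.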

[19] = molecular target: Vitamin D3 receptor (Homo sapiens) (UniProt P11473); test: qHTS assay to identify small molecule antagonists of the vitamin D receptor (VDR) signaling pathway (AID 743223; active = well fitted inhibition curve with a large enough effect in the signal ratio in the repeat runs, not every such curve was filed as active; the % refers to the signal ratio); settings: VDR-UAS-bla HEK293T, beta-lactamase FRET ratio, 16 h; series mostly up to 61 µM
How it was run: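 VDR-bla cells were plated, incubated 4 h at 37C, then given compound and 1alpha,25-dihydroxyvitamin D3 (3 nM final). After 16 h at 37C, LiveBLAzer B/G FRET substrate was added for 2 h at room temperature and fluorescence read.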

[20] = molecular target: Bile acid receptor (Homo sapiens) (UniProt Q96RI1); test: qHTS assay to identify small molecule agonists of the farnesoid-X-receptor (FXR) signaling pathway (AID 743220; active = well fitted activation curve with a large enough effect in the signal ratio in the repeat runs, not every such curve was filed as active; the % refers to the signal ratio); settings: HEK293T FXR-UAS-bla, beta-lactamase FRET ratio, 16 h; series mostly up to 62.6 µM
How it was run: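 Beta-lactamase reporter under UAS control in GeneBLAzer FXR HEK 293T cells (5000/well) measured with LiveBLAzer FRET substrate after 2 h at room temperature. Compound exposure lasted 16 h at 37C.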

Measured: Potency

Nc1ccnc(=O)[nH]1
not listed: [18] | [19] | [20]
inactive: all other assays above

CC(C)C(=O)c1ccccc1
not listed: [10] | [15] | [16] | [17] | [18] | [19] | [20]
inactive: all other assays above

C[CH2][Ge]([Cl])([CH2]C)[CH2]C
not listed: [12] | [20]
inactive: all other assays above

CC(C)COC(=O)CCCCC(=O)OCC(C)C
not listed: [11] | [13] | [14] | [19]
inactive: all other assays above

CCC(O)C(C)(C)C (stereo not drawn)
not listed: [8] | [12] | [15] | [17] | [18] | [19]
inactive: all other assays above

NS(=O)(=O)c1ccccc1OC(F)(F)F
not listed: [7] | [12] | [14]
inactive: all other assays above

NS(=O)(=O)c1cc2c(cc1Cl)NC(CC1CCCC1)NS2(=O)=O (stereo not drawn)
not listed: [9] | [12] | [14]
inactive: all other assays above

NS(=O)(=O)c1ccc(Cl)c(S(N)(=O)=O)c1
not listed: [7] | [8] | [10] | [12] | [13] | [14] | [18] | [20]
inactive: all other assays above

CCC(=O)OCCC(C)CCC=C(C)C (stereo not drawn)
not listed: [7] | [8] | [10] | [14] | [18] | [20]
inactive: all other assays above

CC1CCC(C(C)(C)S)C(=O)C1 (stereo not drawn)
not listed: [7] | [8] | [15] | [17]
inactive: all other assays above

COC(=O)CCC(=O)O
not listed: [7] | [12] | [14] | [18] | [20]
inactive: all other assays above

CCCCCCCCCOCC1CO1 (stereo not drawn)
not listed: [7] | [10] | [12] | [15] | [17] | [18] | [20]
inactive: all other assays above

C1=CCC(c2ccccc2)CC1 (stereo not drawn)
not listed: [7] | [8] | [18] | [20]
inactive: all other assays above

C=C(C)C(=O)OC
not listed: [5] | [17] | [19]
inactive: all other assays above

Nc1ccc(S(=O)(=O)NC(=O)c2ccccc2)cc1
not listed: [7] | [17] | [18] | [19] | [20]
inactive: all other assays above

O=S1(=O)CCCC1
not listed: [9] | [12] | [13] | [14] | [17]
inactive: all other assays above

CC(C)COC(=O)CC(C(=O)OCC(C)C)S(=O)(=O)O (stereo not drawn)
not listed: [7] | [8] | [12] | [14] | [17] | [18] | [19] | [20]
inactive: all other assays above

O=C(O)c1ccccc1C(=O)Nc1ccc(S(=O)(=O)Nc2nccs2)cc1
not listed: [6] | [15] | [18] | [20]
inactive: all other assays above
